PERK inhibitor = inhibitors of human PERK kinase; CHO PERK-DD fusion, SEAP luminescence translation reporter; inhibition, % at 5.6 µM; 220,000 compounds, 0.17% hits; AID 1416;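 active = inhibition above the mean inhibition of all tested compounds plus 3 SD, set separately per screening campaign, cut at about 2.9% in these data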;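 also: PERK kinase domain activated by AP20187 dimerizer at 100 nM; 0% = DMSO with dimerizer and 100% = rapamycin at 8.4 µM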
PABP polyA inh = PABP-poly(A) binding inhibition. 290,000 compounds, 1% hits. inhibition, % at 35 µM. PABP-poly(A) RNA binding, fluorescence polarization. AID 2014. P11940;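 also: calls also rest on retests at 20 µM and on dose response follow-up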
PABP1 MLLE inh = inhibitors of microRNA-mediated deadenylation, human PABP1 MLLE binding; P11940; GST-MLLE / FITC-PAM2 fluorescence polarization; inhibition, % at 20 µM; 360,000 compounds, 0.36% hits; AID 588489; in the data active = inhibition above about 35%, passing the limit was not always enough;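 also: plate controls were DMSO wells with GST-MLLE for no effect and wells lacking GST-MLLE protein for full effect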
GRK2 aptamer HTS = blocks RNA aptamer binding to human GRK2; P25098; bead flow cytometry, FAM-aptamer displacement from GRK2; inhibition of aptamer binding, % at 10 µM; 330,000 compounds, 0.59% hits; AID 488847;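 active = inhibition of aptamer binding above 40%, roughly 3 SD of noise, on plates passing a quality check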;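 also: median bead fluorescence of bound FAM aptamer so fluorescent compounds give negative values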
eIF4H FP inh = inhibitors of RNA binding by human eIF4H. eIF4H fluorescence polarization binding assay. inhibition, % at 35 µM. 290,000 compounds, 0.94% hits;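 also: calls also rest on retests at 20 µM and on dose response follow-up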
Active calls of the source: *; ? = inconclusive; . = no result given; + = active, no number. A selection: hits, their analogues and other compounds. The true share with any hit is near 1.9%. Unless noted, no rule for the calls is given here.

SMILES | PERK inhibitor | PABP polyA inh | PABP1 MLLE inh | GRK2 aptamer HTS | eIF4H FP inh
CC(C)c1ccc2nc3sc(C(=O)N4CCc5ccccc5C4)c(N)c3cc2c1 | 1 | 9 | 22 | 0 | -2
Cc1ccc(C(C)C)c(Oc2cnccn2)c1 | . | -11 | 9 | 1 | -1
Cc1cc(/C=C2/C(=O)NN(c3ccccc3)C2=O)c(C)n1-c1cccc(O)c1 | 1 | -4 | -7 | 0 | 62*
N#C/C(=C/c1ccc(F)cc1)c1nnc(NC(=O)c2ccccc2)s1 | -1 | 57* | -19 | 0 | 88*
O=C(Nc1nc2ccccc2s1)c1cc(-c2ccco2)nc2ccccc12 | -1 | -11 | 10 | 2 | -4
S=C(NCCCN1CCOCC1)NCCCN1CCOCC1 | 0 | 2 | 41* | 0 | -11
CC(Oc1ccc(Br)cc1)C(=O)NCC(c1cccs1)N1CCOCC1 (stereo not given) | . | . | 1 | 0 | .
Cc1nn(C)cc1S(=O)(=O)NCc1ccccc1Cl | . | -2 | 3 | 0 | -9
Cc1c(C(=O)N2CCCCC2)oc2ccc(Br)cc12 | . | . | -4 | 3 | .
CC1(C(=O)Nc2cccc(NS(C)(=O)=O)c2)Cc2c(-c3cccc(C(N)=O)c3)ccnc2O1 (stereo not given) | . | . | 6 | . | .
CC(C)C(NC(=O)c1ccc(C(C)(C)C)cc1)C(=O)N1CCC(C(N)=O)CC1 (stereo not given) | . | . | 11 | 0 | .
CCOCc1cnc(C)nc1NCC(=O)c1c(C)[nH]c2ccc(OC)cc12 | 0 | 54* | -102 | 0 | +
CC1=C(C#N)C(=O)N(C2CCS(=O)(=O)C2)C(=O)/C1=C\c1ccco1 (stereo not given) | 1 | 88* | . | 100* | 102*
C=CCC(C(=O)Oc1c(C(C)(C)C)cc(C)cc1C(C)(C)C)c1ccccc1 (stereo not given) | . | . | 3 | 0 | .
COC(=O)/C(=N\Nc1ccc(Cl)cc1)Sc1nnc(-c2ccc(OC)cc2)n1C | 1 | -14 | -34 | 0 | -9
Cc1nnc(NC(=O)c2cc(-c3ccco3)nc3ccccc23)s1 | . | . | 11 | 91* | .
CCOc1ccc(CC(=O)N2CCN=C2SCc2ccc([N+](=O)[O-])cc2)cc1 | 0 | 68* | 3 | 0 | +
COc1ccccc1C(CNC(=O)CN1C(=O)NC(C)(c2ccc3ccccc3c2)C1=O)N1CCCC1 (stereo not given) | . | . | -11 | . | .
COc1cc(SC)ccc1C(=O)N1CCN(Cc2ccc3c(c2)OCO3)CC1 | . | -3 | 0 | 1 | -9
Cc1ccc(SCC(=O)NCCN2C(=O)CSC2=O)cc1C | -1 | 3 | -10 | 2 | -7
CC(/C=N/n1c(-c2ccccc2)n[nH]c1=S)=C\c1ccco1 | 0 | 4 | 1 | 2 | 36
CCOC(=O)c1[nH]c(C)c(C(=O)O)c1C | 3.3* | 0 | . | . | 15
CCOC(=O)C1=C(c2ccccc2)N=c2s/c(=C\c3cc(OC)c(OC)c(OC)c3)c(=O)n2C1c1cccs1 (stereo not given) | 0 | 80* | -7 | 12 | ?
COCCCNC(=O)C(=O)NC1CCCCCC1 | 1 | 17 | 11 | 1 | -5
O=C(O)C1CC=CCC1C(=O)NCc1ccccc1 (stereo not given) | 1 | -2 | -5 | 4 | 3
SMILES | PERK inhibitor | PABP polyA inh | PABP1 MLLE inh | GRK2 aptamer HTS | eIF4H FP inh
NC(=O)C1CCN(C(=O)CN2CCCc3ccccc32)CC1 | 0 | 66* | 33 | 4 | 78*
O=[N+]([O-])c1cc(CN2CCN(c3cccc(C(F)(F)F)c3)CC2)c2cccnc2c1O | 0 | 4 | . | 0 | 47
COc1cc(/C=C/C(=O)OCC(=O)Nc2cc(S(=O)(=O)N3CCCC3)ccc2Cl)cc(OC)c1OC | . | . | -24 | 0 | .
NS(=O)(=O)c1ccc(NC(=S)Nc2ccc(S(=O)(=O)N3CCCC3)cc2)cc1 | 0 | 1 | 43* | 0 | 11
Cc1cc(C(=O)CSc2nc(N)cc(N)n2)c(C)n1C1CC1 | 2 | -9 | 1 | 3 | 81*
Cc1ccc(OCC(=O)Nc2nnc(S(=O)(=O)N3CCCCCC3)s2)cc1 | . | 3 | -13 | 0 | 66*
Cc1cccc2cc(C3CC(c4ccco4)=NN3C(=O)CCC(=O)O)c(Cl)nc12 (stereo not given) | 0 | 7 | -9 | 2 | 56*
O=C(NC(c1ccccc1)c1ccccc1)C1(c2cccs2)CCOCC1 | 0 | 1.4* | -8 | 4 | ?
CCC(=Nc1ccc(N)cc1)C1=C(O)C(C(=O)OC)C(C)(C)CC1=O (stereo not given) | 0 | 115* | 17 | 0 | 103*
Cc1cc(C)c[n+](-c2[nH]c(=O)sc2/C=N/N=C(\[O-])c2cccnc2)c1 | . | 24 | 36* | 7 | 8

From PubChem BioAssay
